Data reported in PubChem BioAssay (EPA / NIEHS).
Active and inactive are the calls of the source. How the source made its calls: active means hit-call score of the fitted dose curve at least 0.9, where 1 is the maximum; inactive means score below 0.9.

Tests used:
[1] = read-out: TIMP metallopeptidase inhibitor 1 (TIMP1), TIMP1 (gene 7076); assay: BSK_hDFCGF_TIMP1: BioMAP Diversity Plus: hDFCGF Assay for TIMP metallopeptidase inhibitor 1 (TIMP1) Biomarker Activity (AID 2283062); settings: primary human foreskin fibroblasts; actives raise or lower the signal
Outline: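 Bidirectional curve fitting against DMSO baseline yielded this endpoint, based on ELISA detection of TIMP-1 in primary human foreskin fibroblasts exposed to compound for 24 h.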

[2] = read-out: Monokine induced gamma interferon (MIG), CXCL9 (gene 4283); assay: BSK_hDFCGF_MIG: BioMAP Diversity Plus: hDFCGF Assay for Monokine induced gamma interferon (MIG) Biomarker Activity (AID 2283063); settings: primary human foreskin fibroblasts; actives raise or lower the signal
Outline: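 Endpoint derived by bidirectional fitting relative to DMSO; MIG quantified via ELISA in primary human foreskin fibroblasts harvested 24 h after dosing.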

[3] = read-out: Matrix Metallopeptidase 1 (MMP1), MMP1 (gene 4312); assay: BSK_hDFCGF_MMP1: BioMAP Diversity Plus: hDFCGF Assay for Matrix Metallopeptidase 1 (MMP1) Biomarker Activity (AID 2283064); settings: primary human foreskin fibroblasts; actives raise or lower the signal
Outline: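 ELISA read-out of MMP1 from human foreskin fibroblasts (primary skin cells), 24 h post-dose. Gain or loss of signal was fitted bidirectionally versus DMSO negative control; cytotoxicity was checked by SRB in parallel cultures.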

[4] = read-out: Vascular cell adhesion molecule 1 (VCAM1), VCAM1 (gene 7412); assay: BSK_hDFCGF_VCAM1: BioMAP Diversity Plus: hDFCGF Assay for Vascular cell adhesion molecule 1 (VCAM1) Biomarker Activity (AID 2283065); settings: primary human foreskin fibroblasts; actives raise or lower the signal
Outline: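 Measured after 24 h chemical treatment of primary human skin fibroblasts, VCAM-1 was detected by ELISA and concentration-response analysed in both directions versus DMSO vehicle.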

[5] = read-out: Plasminogen activator inhibitor-1 (PAI1), SERPINE1 (gene 5054); assay: BSK_hDFCGF_PAI1: BioMAP Diversity Plus: hDFCGF Assay for Plasminogen activator inhibitor-1 (PAI1) Biomarker Activity (AID 2283066); settings: primary human foreskin fibroblasts; actives raise or lower the signal
Outline: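 PAI-1 levels in human dermal foreskin fibroblasts were quantified by ELISA 24 h after dosing, with gain or loss analysed against DMSO. Overt cytotoxicity was checked by sulforhodamine B total-protein staining in parallel cultures.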

[6] = read-out: Intercellular Adhesion Molecule 1 (ICAM1), ICAM1 (gene 3383); assay: BSK_KF3CT_ICAM1: BioMAP Diversity Plus: KF3CT Assay for Intercellular Adhesion Molecule 1 (ICAM1) Biomarker Activity (AID 2283067); settings: primary human keratinocytes with fibroblasts; actives raise or lower the signal
Outline: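 Bidirectional curve fitting against a DMSO baseline was applied to ICAM-1 ELISA signal from primary human skin co-cultures harvested 24 h after treatment, with SRB staining of parallel wells for overt cytotoxicity.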

[7] = read-out: Interferon-gamma inducible Protein 10 (IP10), CXCL10 (gene 3627); assay: BSK_KF3CT_IP10: BioMAP Diversity Plus: KF3CT Assay for Interferon-gamma inducible Protein 10 (IP10) Biomarker Activity (AID 2283068); settings: primary human keratinocytes with fibroblasts; actives raise or lower the signal
Outline: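 In a primary skin co-culture of keratinocytes and fibroblasts, IP-10 is quantified by ELISA at 24 h after dosing. SRB staining of parallel wells monitors overt toxicity. Curves are fitted both directions against DMSO.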

[8] = BSK_KF3CT_SRB: Viability Assessment in the BioMAP Diversity Plus: KF3CT Assay (AID 2283069); settings: primary human keratinocytes with fibroblasts;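 further: read 24 h after compound addition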
Outline: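 SRB read-out at 560 nm (0.1% stain, TCA-fixed cells) gauges overt cytotoxicity in a human skin keratinocyte–fibroblast co-culture 24 h post-dosing. Signal change was fitted bidirectionally relative to DMSO control.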

[9] = read-out: Interleukin-1 alpha (IL1a), IL1A (gene 3552); assay: BSK_KF3CT_IL1a: BioMAP Diversity Plus: KF3CT Assay for Interleukin-1 alpha (IL1a) Biomarker Activity (AID 2283070); settings: primary human keratinocytes with fibroblasts; actives raise or lower the signal
Outline: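 Primary skin co-culture (keratinocytes, foreskin fibroblasts), 24 h exposure; ELISA for IL-1a; bidirectional curve fit vs DMSO.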

[10] = read-out: TIMP metallopeptidase inhibitor 2 (TIMP2), TIMP2 (gene 7077); assay: BSK_KF3CT_TIMP2: BioMAP Diversity Plus: KF3CT Assay for TIMP metallopeptidase inhibitor 2 (TIMP2) Biomarker Activity (AID 2283071); settings: primary human keratinocytes with fibroblasts; actives raise or lower the signal
Outline: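 TIMP-2 measured by ELISA at 24 h in human keratinocyte/fibroblast primary co-cultures exposed to chemicals. Both increases and decreases were fitted against DMSO. Parallel cultures were stained with SRB for total protein as an overt-cytotoxicity check.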

[11] = read-out: Transforming growth factor beta 1 (TGFb1), TGFB1 (gene 7040); assay: BSK_KF3CT_TGFb1: BioMAP Diversity Plus: KF3CT Assay for Transforming growth factor beta 1 (TGFb1) Biomarker Activity (AID 2283072); settings: primary human keratinocytes with fibroblasts; actives raise or lower the signal
Outline: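 ELISA quantifies TGF-b1 at 24 h post-dose in a primary human skin co-culture of keratinocytes and fibroblasts, with gain or loss judged against DMSO. Parallel SRB total-protein staining flags overt cytotoxicity.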

[12] = read-out: Matrix Metallopeptidase 9 (MMP9), MMP9 (gene 4318); assay: BSK_KF3CT_MMP9: BioMAP Diversity Plus: KF3CT Assay for Matrix Metallopeptidase 9 (MMP9) Biomarker Activity (AID 2283074); settings: primary human keratinocytes with fibroblasts; actives raise or lower the signal
Outline: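 ELISA read-out of MMP-9 at 24 h post-dosing in a co-culture of human skin keratinocytes and foreskin fibroblasts. Gain or loss of signal was fitted in both directions against DMSO.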

[13] = read-out: urokinase plasminogen activator (uPA), PLAU (gene 5328); assay: BSK_KF3CT_uPA: BioMAP Diversity Plus: KF3CT Assay for urokinase plasminogen activator (uPA) Biomarker Activity (AID 2283075); settings: primary human keratinocytes with fibroblasts; actives raise or lower the signal
Outline: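 Skin co-culture (keratinocytes + foreskin fibroblasts), human primary; 24 h post-dose; uPA by ELISA; gain/loss fit vs DMSO baseline.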

CD40, CD40 (gene 958) = assay: BSK_LPS_CD40: BioMAP Diversity Plus: LPS Assay for CD40 Biomarker Activity (AID 2283076); settings: primary human HUVEC with PBMC; actives raise or lower the signal
Outline: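 Using a multiplexed primary human co-culture (umbilical vein endothelium plus PBMC), CD40 was read by ELISA 24 h after dosing, with cytotoxicity tracked by sulforhodamine B staining of parallel cultures and activity fitted bidirectionally versus DMSO.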

[14] = read-out: E-selectin (Homo sapiens) (UniProt P16581); assay: BSK_LPS_Eselectin: BioMAP Diversity Plus: LPS Assay for Eselectin Biomarker Activity (AID 2283077); settings: primary human HUVEC with PBMC; actives raise or lower the signal
Outline: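 Dose chemical onto LPS-driven HUVEC/PBMC co-culture; after 24 h, run ELISA for E-selectin; fit up- and down-going responses relative to DMSO control.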

[15] = read-out: Interleukin-8 (IL8), CXCL8 (gene 3576); assay: BSK_LPS_IL8: BioMAP Diversity Plus: LPS Assay for Interleukin-8 (IL8) Biomarker Activity (AID 2283078); settings: primary human HUVEC with PBMC; actives raise or lower the signal
Outline: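 In this LPS system, chemical-treated human umbilical vein endothelium/PBMC co-cultures were harvested at 24 h for IL-8 ELISA.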

[16] = read-out: Interleukin-1 alpha (IL1a), IL1A (gene 3552); assay: BSK_LPS_IL1a: BioMAP Diversity Plus: LPS Assay for Interleukin-1 alpha (IL1a) Biomarker Activity (AID 2283080); settings: primary human HUVEC with PBMC; actives raise or lower the signal
Outline: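 Primary human HUVEC and PBMC co-culture stimulated with LPS is dosed and harvested at 24 h. Both increases and decreases in ELISA-measured IL-1a are scored relative to DMSO.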

[17] = read-out: Monocyte Chemoattractant Protein-1 (MCP1), CCL2 (gene 6347); assay: BSK_LPS_MCP1: BioMAP Diversity Plus: LPS Assay for Monocyte Chemoattractant Protein-1 (MCP1) Biomarker Activity (AID 2283081); settings: primary human HUVEC with PBMC; actives raise or lower the signal
Outline: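 Values derive from bidirectional fitting against DMSO of ELISA-measured MCP-1 in a human primary endothelial and mononuclear cell co-culture, 24 h after chemical addition under LPS activation.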

[18] = BSK_LPS_SRB: Viability Assessment in the BioMAP Diversity Plus: LPS Assay (AID 2283079); settings: primary human HUVEC with PBMC;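 further: total protein by sulforhodamine B absorbance as a cytotoxicity measure; measured one day after compound addition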
Outline: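 Cytotoxicity endpoint in human endothelial–PBMC co-culture: 24 h exposure, then SRB (0.1%) staining, 560 nm read.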

[19] = read-out: C-C motif chemokine 2 (Homo sapiens) (UniProt P13500); assay: BSK_KF3CT_MCP1: BioMAP Diversity Plus: KF3CT Assay for Monocyte Chemoattractant Protein 1 (MCP1/CCL2) Biomarker Activity (AID 2283073); settings: primary human keratinocytes with fibroblasts; actives raise or lower the signal
Outline: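 Biomarker MCP-1 is measured by ELISA in primary human keratinocytes co-cultured with foreskin fibroblasts, 24 h after chemical treatment; DMSO serves as the negative control and activity baseline.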

Measured: outcome

Chain of E-selectin (Homo sapiens) (P16581 whole entry, looked up): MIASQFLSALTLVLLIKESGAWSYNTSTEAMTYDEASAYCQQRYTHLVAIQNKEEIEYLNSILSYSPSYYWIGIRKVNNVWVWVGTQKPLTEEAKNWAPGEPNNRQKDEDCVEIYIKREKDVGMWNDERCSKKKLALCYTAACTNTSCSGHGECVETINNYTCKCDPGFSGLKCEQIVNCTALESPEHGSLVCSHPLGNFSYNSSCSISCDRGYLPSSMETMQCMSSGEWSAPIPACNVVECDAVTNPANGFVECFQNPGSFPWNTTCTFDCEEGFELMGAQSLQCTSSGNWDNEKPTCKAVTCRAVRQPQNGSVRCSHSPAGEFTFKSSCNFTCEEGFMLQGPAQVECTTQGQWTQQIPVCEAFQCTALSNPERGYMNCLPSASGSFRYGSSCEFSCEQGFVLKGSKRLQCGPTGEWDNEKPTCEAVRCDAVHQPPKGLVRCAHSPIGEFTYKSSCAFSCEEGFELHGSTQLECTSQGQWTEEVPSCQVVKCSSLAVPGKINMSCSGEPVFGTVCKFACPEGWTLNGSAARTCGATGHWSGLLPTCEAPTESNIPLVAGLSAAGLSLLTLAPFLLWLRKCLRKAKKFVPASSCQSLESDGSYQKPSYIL

CO[C@@H]1COCC[C@@H]1N[C@@H]1CC[C@@](C(=O)N2CCc3ncc(C(F)(F)F)cc3C2)(C(C)C)C1
not listed: [18] | [19]
inactive: all other assays above

N[C@@H](Cc1c[nH]c2ccccc12)C(=O)O
not listed: [10] | [15] | [19]
inactive: all other assays above

CC1(C)C(=O)NC(=O)N1CO
not listed: [10] | [15] | [18] | [19]
inactive: all other assays above

NC=O
not listed: [3] | [15]
inactive: all other assays above

CCCC(=O)O
not listed: [10] | [18]
inactive: all other assays above

c1ccc2occc2c1
not listed: [10] | [15] | [19]
inactive: all other assays above

C#CC(O)C(CC)CCCC (stereo not given)
not listed: [8] | [19]
inactive: all other assays above

CC(C)(C)c1ccccc1
not listed: [10] | [18]
inactive: all other assays above
